Several values for one entry are separate records, joined by “and”; a condition that tells them apart may be missing. Identical values can stand only once. About 2,000 (36%) of roughly 5,500 compounds were called active. Not shown: some 18% with an inconclusive outcome. Rule as the data show it: active = normalized growth mostly below about 0.91 (no sharp cut-off); inconclusive = no clear call, values can overlap the other calls; inactive = mostly above about 0.92. The list shows a part of the results.
Test: chemical genetic growth profiling, strain panel (AID 1159580);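 also: tested at 20 µM; growth read once vehicle control cultures reached saturation at 30 °C; 1 = growth at the plate median or of vehicle wells; lower values mean less growth of the strain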
Details: S. cerevisiae deletion strains, growth OD

Measured: normalized growth

COC(=O)[C@@H]1OC(=O)[C@H]2O[C@@]23[C@@]1(C)CCC1[C@@]2(C)CCC(=O)C(C)(C)C2C[C@@H](OC(C)=O)[C@]13C (some centres not stated)
inactive: locus YAL021C, strain ccr4, active compounds read low 1.04 | locus YAL026C, strain drs2, active compounds read low 0.992 | locus YAL030W, strain snc1, active compounds read low 0.989 | locus YBL061C, strain skt5, active compounds read low 0.994 | locus YBR009C, strain hhf1, active compounds read low 1.03 | locus YBR021W, strain FUR4, active compounds read low 0.997 | locus YBR023C, strain chs3, active compounds read low 1 | locus YBR171W, strain sec66, active compounds read low 0.959 | locus YBR229C, strain ROT2, active compounds read low 1.01 | locus YBR231C, strain swc5, active compounds read low 0.974 | locus YBR279W, strain paf1, active compounds read low 1.02 | locus YCL011C, strain gbp2, active compounds read low 0.998 | locus YCL016C, strain dcc1, active compounds read low 1.03 | locus YCL029C, strain bik1, active compounds read low 0.997 | locus YCL069W, strain vba3, active compounds read low 0.987 | locus YCR088W, strain abp1, active compounds read low 0.972 | locus YDL005C, strain med2, active compounds read low 0.969 | locus YDL035C, strain GPR1, active compounds read low 0.998 | locus YDL040C, strain nat1, active compounds read low 0.987 | locus YDL074C, strain BRE1, active compounds read low 1.01 | locus YDL101C, strain DUN1, active compounds read low 1.02 | locus YDL134C, strain PPH21, active compounds read low 1.01 | locus YDL185W, strain tfp1, active compounds read low 1.01 | locus YDL192W, strain arf1, active compounds read low 0.988 | locus YDR001C, strain nth1, active compounds read low 0.983 | locus YDR069C, strain doa4, active compounds read low 0.953 | locus YDR101C, strain arx1, active compounds read low 0.993 | locus YDR137W, strain rgp1, active compounds read low 1 | locus YDR159W, strain sac3, active compounds read low 0.92 | locus YDR162C, strain NBP2, active compounds read low 0.999 | locus YDR195W, strain ref2 0.926 | locus YDR297W, strain sur2, active compounds read low 1 | locus YDR318W, strain mcm21, active compounds read low 1.01 | locus YDR334W, strain swr1, active compounds read low 0.967 | locus YDR388W, active compounds read low 1.01 | locus YDR392W, strain spt3, active compounds read low 0.993 | locus YDR502C, strain sam2, active compounds read low 1.02 | locus YEL003W, strain gim4, active compounds read low 0.986 | locus YEL037C, strain rad23, active compounds read low 0.974 | locus YEL061C, strain CIN8 (second series), active compounds read low 0.975 | locus YEL061C, strain CIN8, active compounds read low 1 | locus YER015W, strain faa2, active compounds read low 0.98 | locus YER016W, strain bim1, active compounds read low 0.98 | locus YER110C, active compounds read low 1 | locus YER111C, strain swi4, active compounds read low 0.984 | locus YER155C, strain BEM2 (second series), active compounds read low 1.01 | locus YER155C, strain BEM2, active compounds read low 1.01 | locus YER167W, strain BCK2, active compounds read low 0.988 | locus YFR010W, strain ubp6, active compounds read low 0.966 | locus YGL078C, strain dbp3, active compounds read low 1.02 | locus YGL086W, strain mad1, active compounds read low 1 | locus YGL167C, strain pmr1, active compounds read low 0.993 | locus YGL173C, strain kem1, active compounds read low 0.985 | locus YGL227W, strain vid30, active compounds read low 0.986 | locus YGL240W, strain doc1, active compounds read low 0.953 | locus YGL248W, strain PDE1, active compounds read low 1.02 | locus YGL253W, strain hxk2, active compounds read low 0.958 | locus YGR135W, strain pre9, active compounds read low 1.06 | locus YGR252W, strain gcn5, active compounds read low 1.05 | locus YHR013C, strain ard1, active compounds read low 1 | locus YHR027C, strain rpn1, active compounds read low 0.976 | locus YHR030C, strain SLT2, active compounds read low 1 and 0.997 | locus YHR079C, strain IRE1 (second series), active compounds read low 1.01 | locus YHR079C, strain IRE1, active compounds read low 0.999 | locus YHR094C, strain hxt1, active compounds read low 1.02 | locus YHR129C, strain ARP1, active compounds read low 1.01 | locus YHR142W, strain chs7, active compounds read low 0.976 | locus YHR200W, strain rpn10, active compounds read low 1.02 | locus YIL066C, strain RNR3, active compounds read low 0.984 | locus YIL073C, strain SPO22, active compounds read low 0.998 | locus YIL125W, strain kgd1, active compounds read low 1 | locus YIR030C, strain dcg1, active compounds read low 0.998 | locus YJL092W, strain hpr5, active compounds read low 0.971 | locus YJL095W, strain BCK1 (second series), active compounds read low 0.964 | locus YJL095W, strain BCK1, active compounds read low 1.03 and 0.994 | locus YJL115W, strain asf1, active compounds read low 0.965 | locus YJL129C, strain trk1, active compounds read low 0.939 | locus YJL134W, strain LCB3, active compounds read low 0.994 | locus YJL154C, strain vps35, active compounds read low 0.989 | locus YJL164C, strain tpk1, active compounds read low 1.03 | locus YJL166W, strain qcr8, active compounds read low 0.972 | locus YJL168C, strain set2, active compounds read low 1.01 | locus YJL187C, strain SWE1 (second series), active compounds read low 1.04 | locus YJR066W, strain TOR1, active compounds read low 0.912 | locus YKL009W, strain mrt4, active compounds read low 0.977 | locus YKL068W, active compounds read low 0.998 | locus YKL085W, strain MDH1 (second series), active compounds read low 0.998 | locus YKL085W, strain MDH1, active compounds read low 0.998 | locus YKL160W, strain elf1, active compounds read low 1.07 | locus YKL190W, strain CNB1, active compounds read low 1 | locus YKR001C, strain vps1, active compounds read low 0.994 | locus YKR026C, strain gcn3, active compounds read low 0.966 | locus YKR091W, strain srl3, active compounds read low 0.992 | locus YLL001W, strain dnm1, active compounds read low 0.992 | locus YLL026W, active compounds read low 0.981 | locus YLL041C, strain sdh2, active compounds read low 0.98 | locus YLR027C, strain aat2, active compounds read low 0.99 | locus YLR039C, strain RIC1, active compounds read low 1.03 | locus YLR058C, strain SHM2, active compounds read low 1.01 | locus YLR102C, strain apc9, active compounds read low 1 | locus YLR113W, strain HOG1, active compounds read low 1.01 | locus YLR221C, strain rsa3, active compounds read low 0.987 | locus YLR258W, strain gsy2, active compounds read low 1 | locus YLR262C, strain YPT6 (second series), active compounds read low 1 | locus YLR268W, strain sec22, active compounds read low 0.991 | locus YLR320W, strain mms22, active compounds read low 0.995 | locus YLR342W, strain FKS1 (second series), active compounds read low 1.04 | locus YLR342W, strain FKS1, active compounds read low 0.992 | locus YLR357W, strain rsc2, active compounds read low 0.967 | locus YLR370C, strain arc18, active compounds read low 0.989 | locus YLR371W, strain rom2, active compounds read low 0.997 | locus YLR384C, strain iki3, active compounds read low 0.985 | locus YLR418C, strain cdc73, active compounds read low 1.04 | locus YML016C, strain PPZ1, active compounds read low 1 | locus YML032C, strain rad52, active compounds read low 0.996 | locus YML120C, strain ndi1, active compounds read low 1.01 | locus YML124C, strain tub3, active compounds read low 1.01 | locus YMR058W, strain fet3, active compounds read low 0.993 | locus YMR078C, strain ctf18, active compounds read low 1.01 | locus YMR125W, strain sto1, active compounds read low 0.983 | locus YMR129W, active compounds read low 0.987 | locus YMR205C, strain PFK2, active compounds read low 1.01 | locus YMR223W, strain ubp8, active compounds read low 1.01 | locus YMR231W, strain pep5, active compounds read low 0.981 | locus YMR307W, strain GAS1, active compounds read low 0.917 | locus YNL067W, strain RPL9B, active compounds read low 1.04 | locus YNL071W, strain lat1, active compounds read low 0.976 | locus YNL153C, strain GIM3, active compounds read low 1.03 | locus YNL183C, strain NPR1, active compounds read low 0.929 | locus YNL209W, strain ssb2, active compounds read low 0.982 | locus YNL233W, strain BNI4, active compounds read low 1.02 | locus YNL248C, strain rpa49, active compounds read low 0.907 | locus YNL250W, strain rad50, active compounds read low 1.03 | locus YNL271C, strain bni1, active compounds read low 1.01 | locus YNL298W, strain CLA4, active compounds read low 0.993 | locus YNL307C, strain MCK1, active compounds read low 1.02 | locus YNL322C, strain KRE1 (second series), active compounds read low 0.959 | locus YNR049C, strain mso1, active compounds read low 0.966 | locus YNR052C, strain pop2, active compounds read low 1.03 | locus YOL006C, strain TOP1, active compounds read low 1.02 | locus YOL012C, strain htz1 1.17 | locus YOL147C, strain pex11, active compounds read low 0.998 | locus YOR001W, strain rrp6, active compounds read low 0.909 | locus YOR061W, strain CKA2, active compounds read low 0.987 | locus YOR069W, strain VPS5, active compounds read low 0.999 | locus YOR070C, strain gyp1, active compounds read low 1 | locus YOR080W, strain dia2, active compounds read low 0.978 | locus YOR083W, strain WHI5, active compounds read low 1.08 | locus YOR106W, strain vam3, active compounds read low 1.03 | locus YOR136W, strain idh2, active compounds read low 1.01 | locus YOR144C, strain elg1, active compounds read low 1 | locus YOR184W, strain ser1, active compounds read low 0.981 | locus YOR231W, strain MKK1, active compounds read low 0.98 | locus YOR265W, strain rbl2, active compounds read low 0.976 | locus YOR270C, strain vph1, active compounds read low 1.02 | locus YOR290C, strain snf2, active compounds read low 0.996 | locus YOR316C, strain cot1, active compounds read low 1.01 | locus YPL051W, strain arl3, active compounds read low 1.02 | locus YPL078C, strain atp4, active compounds read low 1.04 | locus YPL106C, strain sse1, active compounds read low 0.997 | locus YPL240C, strain hsp82, active compounds read low 0.976 | locus YPL256C, strain CLN2, active compounds read low 0.979 | locus YPR119W, strain clb2, active compounds read low 1.01 | locus YPR141C, strain kar3, active compounds read low 1.01 | locus YPR163C, strain tif3, active compounds read low 1.01 | locus YPR167C, strain met16, active compounds read low 1.02 | strain wtn01, active compounds read low 0.998
